Assay outcomes deposited in PubChem by National Center for Advancing Translational Sciences (NCATS).
Pf Dd2 inh: qHTS Primary assay for Inhibitors of Plasmodium falciparum Dd2 growth in vitro; Potency, µM (doses to about 28.9 µM), usual class: inhibitors; P. falciparum Dd2 growth, SYBR Green, 72 h; 4.3% of 120,000 active; active = well fitted inhibition curve with a large enough effect; also: nearly all actives have a fitted effect of over 65% in size
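Infected erythrocytes (Dd2, 0.3% parasitemia, 2.5% hematocrit final) are added to compound in RPMI-1640/Albumax II medium, grown 72 h at 37C in low oxygen, then lysed with saponin/Triton-X containing SYBR Green and read by fluorescence.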
Numbers stand for hits; i = inactive. Many of the other results were omitted from the sample, so hits are more common in it than they were.

SMILES	Pf Dd2 inh
O=C(NCc1ccc(-c2cnc3c(Oc4ccccc4)nccn23)cc1)c1ccn[nH]1	i
CN(C)c1ccc2ncc(Nc3cc(F)cc(N4CCOCC4)c3)n2n1	10µM
Cc1nc2c(-c3ccccc3)c(C)nn2c(C)c1CCC(=O)NCc1ccccc1	i
O=C(NCCc1ccc(Cl)cc1)c1ccc2c(c1)N(Cc1ccc(F)cc1Cl)C(=O)CS2	i
O=C1NC[C@@H](CCC(=O)N2CCCCC2)N2C[C@@H](NC(=S)Nc3ccc(Cl)cc3)C[C@@H]12	6.3µM
O=C(CC1=C2CCCCC2N(Cc2ccc(F)cc2)C1=O)NC1CC1 (stereo unspecified)	i
CSCCC(=O)N1CCC(C2CCN(c3ncccn3)CC2)C1 (stereo unspecified)	i
Cc1ccc(CNC(=O)[C@H]2CCC[C@H]2NC(=O)c2cnc(C)cn2)cc1	i
O=C(CCC1CCN(C(=O)c2ccccc2)CC1)Nc1cccc(Cl)c1	i
COc1ccc2nc3sc(C(=O)N4CCN(c5ccccc5)CC4)cc3cc2c1	i
CCOc1ccccc1C1C(C(=O)Nc2ccccc2OC)=C(C)Nc2nc3ccccc3n21 (stereo unspecified)	i
Cc1ccc(C(=O)N2C[C@@H](COc3ccccc3)[C@H](C(N)=O)C2)nc1	i
O=C(Nc1ccc2ncnc(N3CCCCC3)c2c1)c1ccccc1Br	i
COc1cccc(NC(=O)COc2ccc(-c3nnc4n3CCCC4)cc2)c1	2.8µM
O=C(NCc1cccc(Cl)c1)c1ccc(NC(=O)N2CC3CCCN3c3ccccc32)cc1 (stereo unspecified)	8.91µM
CCOc1ccc(-c2cc(OC(=O)c3ccc(OC)cc3)c3c(C)oc(C)c3c(=O)c2)cc1	10µM
CC(C)NC(=O)NC[C@H]1C[C@@H]2CCN1C[C@@H]2c1cc(-c2cccs2)nn1C	i
O=C(Cc1cccc(F)c1)N1CCC(Oc2ccccc2)C1 (stereo unspecified)	i
CC1(C(=O)N2CCCC2)CCCc2cnc(Nc3ccccc3)nc21 (stereo unspecified)	i
CCN(CC)C(=O)c1csc(N2CCN(c3cccc(Cl)c3)CC2)n1	i
COc1ccc(C(=O)N2CCCC(Cc3ncc(C)n3Cc3ccc(F)cc3)C2)cn1 (stereo unspecified)	i
O=C(C[C@@H]1CCNC[C@@H]1Cc1cc(CSc2ccccc2)on1)NCCN1CCOCC1	i
COc1cccc(CNC(=O)c2noc(-c3ccc(C)cc3)n2)c1	i
O=C1CCN(S(=O)(=O)c2ccccc2)CCCN(C2CCCCCC2)CCN1	10µM
COCCNC(=O)C[C@@H]1O[C@H](CNC(=O)c2ccc(N(C)C)cc2)[C@@H](O)[C@H]1O	i
SMILES	Pf Dd2 inh
COc1cc(OC)c(NC(=O)CSc2cc(=O)n(C)c3ccc(Cl)cc23)cc1Cl	i
CCOc1ccc(NC(=O)CSc2oc(-c3cccs3)nc2S(=O)(=O)c2ccc(Cl)cc2)cc1	i
COc1ccc(-c2ccccc2NC(=O)C2CCCN(Cc3ccccc3O)C2)cc1 (stereo unspecified)	2.8µM
COc1ccc(-c2cn3c(n2)sc2cc(C(=O)NCCCN4CCN(C)CC4)ccc23)cc1	2.51µM
CCCn1c(C)c(CC(=O)N(CC)Cc2noc(C)n2)c2c1CC(C)(C)CC2=O	i
NC(=O)N1CCCC(C(=O)NCc2ncc3c(n2)CCC3)C1 (stereo unspecified)	i
CC1=C(c2ccc(C)c(C)c2)S(=O)(=O)N=C1N1CCC(C(=O)N2CCC(C(N)=O)CC2)CC1	i
COCCNC(=O)[C@@H]1C[C@@H](O)CN1C1CCN(C(=O)C2CCCCC2)CC1	i
O=C1NC(=NC2CCCC2)C2(CCCN(Cc3cccnc3)C2)N1c1cccnc1 (stereo unspecified)	i
CCCn1c(COc2cccc(C)c2)nc2ccccc21	i
COc1ccc(N2CCN(C(=O)CCNS(=O)(=O)c3ccc4c(c3)CCN4C(=O)C3CC3)CC2)cc1	i
CC1CCN(Cc2ccccc2OCC(O)CN2CCSCC2)CC1 (stereo unspecified)	4.5µM
Cc1ccc(C(=O)N2CCn3c(nnc3-c3ccccc3)C2)cc1	i
CCOc1ccc(OCC)c(NC(=O)CC(C)n2nc(C)cc2C)c1 (stereo unspecified)	i
CC(Oc1ccc(Cl)cc1)C(=O)NCc1nnc2ccc(-c3ccccc3)nn12 (stereo unspecified)	i
CSCC(=O)Nc1ccc2n(c1=O)C[C@H]1C[C@@H]2CN(C(=O)COc2ccccc2)C1	i
Cc1ccc(Cl)cc1Nc1nn2c(=O)c3ccc(C(=O)Nc4ccc(F)cc4)cc3nc2s1	i
CSc1ccc(/C=C/c2nc3ccccc3n2S(=O)(=O)c2cccc(Cl)c2)cc1	i
CCOc1cc(=O)n2c(c1C(=O)Nc1ccc(C#N)cc1)CCCC2	i
Cn1c(=O)c2c(ncn2Cc2ccc(Cl)cc2)n(C)c1=O	i
COCCN(CCOC)c1ncnc2c1c(-c1ccccc1)cn2-c1ccc(C)c(Cl)c1	11µM
COCCOC1CCOC2(CCN(C(=O)c3ccccc3)CC2)C1 (stereo unspecified)	i
CCOc1ccc(CN2CCN(C3CCN(C(C)C)CC3)CC2CCO)cc1 (stereo unspecified)	i
Cc1ccc2c(c1)-c1nc(-c3ccc4c(c3)NC(=O)CO4)cc(-c3ccccc3)c1CO2	i
CC1=NOC2(CCN(Cc3cccn3C)CC2)C1	i
SMILES	Pf Dd2 inh
COc1ccccc1NC(=O)Cn1c(N2CCc3ccccc3C2)nc(C)cc1=O	i
COc1ccc(C(=O)N2CCC(N3CCCCCC3=O)CC2)cc1	i
COc1ccc(CNC(=O)C(=O)NCC(c2ccco2)S(=O)(=O)c2ccc(C)cc2)cc1 (stereo unspecified)	i
Cc1ccc(NC(=O)N2CCC(Oc3ncccc3C(=O)N3CCOCC3)C2)cc1Cl (stereo unspecified)	i
O=C(c1ccc(F)cc1)N1CCC2(CC1)OCC(C(=O)N1CCOCC1)N2C(=O)c1ccccc1 (stereo unspecified)	i
Cc1ccc(CN2C(=O)[C@@H]3C[C@@H](O)CN3C3(CN(CCC(C)C)C3)C2=O)o1	11.2µM
CN(Cc1cccn1C)C1CCOc2ccccc21 (stereo unspecified)	i
Cc1ccc(CCNC(=O)c2ccc(CSc3nc4ccncc4n3Cc3ccc(F)cc3)cc2)cc1	4.5µM
CN1C[C@@H](NS(=O)(=O)c2ccc(Cl)cc2)C[C@H]1c1nc(-c2ccncc2)no1	i
Cc1ccc(-n2c(/C=C\c3ccc(F)cc3)nc3ccccc3c2=O)cc1Cl	i
O=C(CC1N=C2c3ccccc3N=C(SCC(=O)Nc3cccc(C(F)(F)F)c3)N2C1=O)NCc1cccs1 (stereo unspecified)	12.6µM
O=C(NCCOc1ccccc1)C1CCCN(c2nc3ncccc3o2)C1 (stereo unspecified)	i
CCOC(=O)C1(Cc2ccc(Cl)cc2)CCN(Cc2ccc(OC)cc2O)CC1	0.089µM
COCCCNC(=O)C1CCN(Cc2nc(-c3ccc(OC)c(OC)c3)oc2C)CC1	i
COc1ccc(NC(=O)c2c(NC(=O)c3ccncc3)sc3c2CCC(C(C)(C)C)C3)cc1 (stereo unspecified)	i
COCCN1C(=O)CC[C@]2(C(=O)N3CCSCC3)CCCC[C@@H]12	i
CCCS(=O)(=O)NCCc1ncc(C)n1Cc1ccccc1	i
CSCC(=O)NCCC[C@H](NC(=O)[C@@H]1[C@@H](NC(=O)NC(C)C)CCN1C(=O)CSC)C(N)=O	i
Cc1ccc(-c2cc(NC(=O)C(C)Oc3ccccc3F)on2)cc1 (stereo unspecified)	i
Cc1ccc(C)c(NC(=O)Cn2cc(C(=O)c3ccncc3)c(=O)c3cc(F)ccc32)c1	i
O=C(O)[C@@H]1CN(C(=O)N2CCOCC2)C[C@H]1c1ccccn1	i
